# PI5P4K alpha inh: qHTS for Inhibitors of phosphatidylinositol 5-phosphate 4-kinase (PI5P4K). max response, %. AID 652105, 2013. PI5P4Kalpha enzyme, ADP-Glo luminescence, 60 min; active compounds read low. 330,000 tested, 1.2% active. Phosphatidylinositol 5-phosphate 4-kinase type-2 alpha (Homo sapiens), P48426; active = max response of -50% or lower; inconclusive = between -30% and -50%; inactive = -30% or higher; also: value at the top dose of about 77 µM; % is scaled to controls: 0 for no effect and ±100 for the full control effect
#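 Human PI5P4Kalpha with substrate in 0.038 M HEPES pH 7.4, 0.28 mM EGTA, 0.1% CHAPS, 5% DMSO; reaction started with 5 microM ATP (final), 60 min at room temperature. ADP formed read by ADP-Glo luminescence.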
# WRN helicase inh: qHTS for Inhibitors of WRN Helicase; Bifunctional 3'-5' exonuclease/ATP-dependent helicase WRN (Homo sapiens), Q14191; WRN helicase unwinding, fluorescent forked duplex, kinetic; Potency, µM (series often up to 114 µM), without a hit: at the highest dose activity change, negative = inhibition, hits mostly inhibitors; 360,000 tested, 0.46% active; also: potency is read from the fitted curve at half-maximal effect; % is scaled to controls: 0 for no effect and ±100 for the full control effect; nearly all actives have a fitted effect of over 55% in size
#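 Kinetic red-fluorescence monitoring (525/598 nm) tracks WRN helicase activity after 100 nM fluorophore-quencher forked duplex and 2 mM ATP are added to 20 nM enzyme pretreated 15 min at room temperature with compound.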
# Pol eta inh-1: qHTS for Inhibitors of Polymerase Eta. DNA polymerase eta (Homo sapiens), Q9Y253. recombinant Pol eta, fluorescent DNA replication assay. Potency, µM (series often up to 114 µM), for inactives: at the top dose activity change, negative = inhibition, usual class: inhibitors. 390,000 tested, 1.2% active; also: potency is read from the fitted curve at half-maximal effect; % is scaled to controls: 0 for no effect and ±100 for the full control effect
#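 Pol eta at 10 nM preincubated with compounds 15 min at room temperature; reaction started with fluorescent substrate (50 nM final) and read kinetically at 0 and 10 min.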
# POLB inh: qHTS Assay for Inhibitors of DNA Polymerase Beta. P06746. Pol beta primer extension/strand displacement, fluorescence kinetic. AID 485314, 2010. Potency, µM (highest dose often 114 µM), inactives show at the highest dose activity change, negative = inhibition, hits mostly inhibitors. 340,000 tested, 1.3% active; also: potency is read from the fitted curve at half-maximal effect; % is scaled to controls: 0 for no effect and ±100 for the full control effect
#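 Pol beta (10 nM) and compounds were preincubated 15 min at room temperature, then 50 nM substrate (final) started primer extension/strand displacement. Reads were taken at 0 and 10 min; concentration-response data were fitted to a four-parameter Hill equation.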
# Pol iota inh: qHTS for Inhibitors of Polymerase Iota. DNA polymerase iota (Homo sapiens), Q9UNA4. Pol iota fluorescent replication assay, 10 min. 390,000 tested, 1% active. AID 588590, 2011. Potency, µM (doses to about 115 µM), for inactives: top-dose activity, negative = inhibition, actives largely listed as inhibitors; also: potency is read from the fitted curve at half-maximal effect
# Target sequence (Q9UNA4 whole entry, looked up): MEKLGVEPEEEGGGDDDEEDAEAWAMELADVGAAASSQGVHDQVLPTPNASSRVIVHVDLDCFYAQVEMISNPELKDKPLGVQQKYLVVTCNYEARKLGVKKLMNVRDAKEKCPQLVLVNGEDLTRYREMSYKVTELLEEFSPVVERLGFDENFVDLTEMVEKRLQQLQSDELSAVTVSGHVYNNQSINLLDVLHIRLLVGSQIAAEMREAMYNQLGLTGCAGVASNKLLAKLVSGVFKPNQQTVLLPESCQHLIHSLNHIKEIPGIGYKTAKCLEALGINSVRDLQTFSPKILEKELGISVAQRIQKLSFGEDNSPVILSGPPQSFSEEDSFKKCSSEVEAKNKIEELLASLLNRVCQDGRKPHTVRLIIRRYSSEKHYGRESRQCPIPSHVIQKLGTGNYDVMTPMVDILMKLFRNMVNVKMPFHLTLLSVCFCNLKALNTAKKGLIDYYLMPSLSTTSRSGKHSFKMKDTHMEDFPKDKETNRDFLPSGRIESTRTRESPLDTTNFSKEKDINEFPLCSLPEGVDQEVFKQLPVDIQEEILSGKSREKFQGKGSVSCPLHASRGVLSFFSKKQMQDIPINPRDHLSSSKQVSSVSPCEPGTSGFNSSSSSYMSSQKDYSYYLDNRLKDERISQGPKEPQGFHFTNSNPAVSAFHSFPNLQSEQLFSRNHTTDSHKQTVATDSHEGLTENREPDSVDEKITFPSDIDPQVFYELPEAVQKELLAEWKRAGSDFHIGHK
#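 Pol iota at 10 nM preincubated 15 min with compounds at room temperature; reaction started with fluorescent substrate, 50 nM final. Fluorescence read kinetically at 0 and 10 min; buffer-only wells as negative control.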
# Pol kappa inh-1: qHTS for Inhibitors of Polymerase Kappa | purified Pol kappa, fluorescent DNA synthesis assay, 10 min | 400,000 tested, 0.53% active | Potency, µM (highest dose often 107 µM), for the others: at the highest dose activity, negative = inhibition, actives largely listed as inhibitors | AID 588579, 2011 | DNA polymerase kappa (Homo sapiens), Q9UBT6; also: potency is read from the fitted curve at half-maximal effect; % is scaled to controls: 0 for no effect and ±100 for the full control effect
#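 Readout: fluorescence, taken kinetically at 0 and 10 min. Conditions: 10 nM Pol kappa, 15 min RT compound preincubation, 50 nM substrate final. Controls: enzyme-free buffer wells.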
# GALK confirm: Confirmation Assay for Inhibitors of Human Galactokinase (GALK); purified GALK, Kinase-Glo ATP depletion luminescence; Potency, µM (top dose mostly 115 µM), for inactives: top-dose activity, negative = inhibition, actives largely listed as inhibitors; shares compounds with Pol eta inh-1; 150 tested, 70% active
# Redox cycling: Confirmatory Assay for Inhibitors of Human Galactokinase (GALK): Phenol-HRP redox assay counterscreen | shares compounds with Pol eta inh-1 | Phenol red-HRP H2O2 redox cycling, absorbance 600 nm | Potency, µM (titrated, usually from 115 µM), without a hit: at the top dose activity change, negative = H2O2 signal, most hits filed as inhibitors | 150 tested, 40% active | AID 2035, 2009
# HEK293 tox: Secondary Assay for Inhibitors of Human Galactokinase (GALK): HEK-293 Cell Viability Assay. shares compounds with Pol eta inh-1. HEK-293 viability, ATP luminescence (CellTiter-Glo), 24/48 h. Potency, µM (series often up to 46.1 µM), for the others: at the highest dose activity change, negative = cytotoxicity, actives largely listed as inhibitors. 170 tested, 10% active. AID 2547, 2010; also: potency is read from the fitted curve at half-maximal effect; % is scaled to controls: 0 for no effect and ±100 for the full control effect
# Pol kappa inh-2: qHTS for Inhibitors of Polymerase Kappa: Confirmatory Assay for Cherry-picked Compounds. shares compounds with Pol eta inh-1. purified Pol-kappa, fluorescent strand-displacement substrate. Potency, µM, actives largely listed as inhibitors. 920 tested, 76% active. AID 720501, 2013; also: potency is read from the fitted curve at half-maximal effect
# Pol eta inh-2: qHTS for Inhibitors of Polymerase Eta: Confirmatory Assay for Cherry-picked Compounds | shares compounds with Pol eta inh-1 | Pol eta primer extension, TAMRA/BHQ fluorescence, 10 min | Potency, µM, most hits filed as inhibitors | 2,600 tested, 64% active | AID 720502, 2013; also: potency is read from the fitted curve at half-maximal effect
# * = called active by the depositor; u = inconclusive; x = no result shown; [ ] = dose if it differs, or a comment. Most compounds without a hit are left out; they make up all but 2.8% or so of the library. Unless noted, calls follow the shape of the dose curve; as a rule, active = well fitted curve in the direction sought with a large enough effect; inconclusive = small, poorly fitted or top-dose-only effect, or another doubt; inactive = no such curve, though single readings can be large; an effect the other way counts as inactive or inconclusive.
SMILES,PI5P4K alpha inh,WRN helicase inh,Pol eta inh-1,POLB inh,Pol iota inh,Pol kappa inh-1,Pol eta inh-2,others
O=C(O)c1c2c(nc3ccc(S(=O)(=O)N4CCC(C(=O)NC5CCCCCC5)CC4)cc13)CCCC2,-27,-8%[11.6 µM],20µM*,40µM*,u,79µM*,u,
Cc1nc2ncnn2c(N2CCN(C(=O)Cc3cccs3)CC2)c1C,x,u,79µM*,20µM*,u,u,u,
CCCCc1c(C(=O)O)cc(OC)cc1C(=O)O,x,9%,-2%,4%,-12%,-10%,x,
CC(C)NC(=O)c1ccc(CSc2nc3ccncc3n2Cc2cccc(F)c2)cc1,x,x,-11%,-1%,28%,-9%,x,
Cc1nnc(SCC2=C(C(=O)O)N3C(=O)C(NC(=O)c4cccc(F)c4F)C3SC2)s1 (stereo unspecified),-5,-7%[11.6 µM],32µM*,2%,16µM*,u,27*,
O=C(Cc1ccc(-c2ccccc2)cc1)NCCS(=O)(=O)N1CCN(c2cccc(Cl)c2)CC1,x,x,11%,24%,3%,-9%[60.1 µM],x,
Cc1cc(C=C2C(=O)CCCC2=O)c(C)n1-c1ccccc1,u,-15%[11.6 µM],18µM*,u,18µM*,u,76*,
COc1ccc(C2=Nn3c(nnc3-c3ccccc3OC)SC2)cc1O[C@H]1CCOC1,x,x,x,x,x,x,x,Pol kappa inh-2=2.7*
NC(=O)c1ccsc1NC(=O)COC(=O)COc1ccccc1F,-26,-11%[57.1 µM],u,-10%[57.1 µM],-9%,-5%,x,
CC(NC(=O)COC(=O)c1cc([N+](=O)[O-])ccc1N1CCOCC1)c1ccccc1 (stereo unspecified),-6,-15%,-21%,-1%,22%,-5%,x,
Cc1cccc(N=C2NC(=O)/C(=C/C=C/c3ccco3)S2)c1,-67*,u,20µM*,20µM*,18µM*,u,u,
CCn1c(C)c(C2=CCN(S(=O)(=O)c3ccccc3)CC2)c2ccccc21,16,-13%,-21%,-11%,-5%,-12%,x,
COC(=O)c1c(C)[nH]c(C(=O)COc2ccc3ccc(=O)oc3c2)c1C,-5,-13%[11.6 µM],45µM*,x,u,-38%,u,
CCc1ccc(S(=O)(=O)Nc2cc(SCC(=O)O)c(O)c3ccccc23)cc1,u,45µM*,50µM*,u,5.6µM*,u,u,
O=C(NCc1ccccc1Br)c1cnc2sc(N3CCCCCC3)nn2c1=O,x,x,-11%,10%,29%,2%,x,
O=C1COc2ccc(C(=O)COC(=O)c3ccco3)cc2N1,-26,3%,0%,6%,24%,10%,x,
C/C(=N\Nc1ccc(Cl)c(C(=O)O)c1)c1ccc(Br)s1,-15,u,20µM*,50µM*,u,u,27*,
COc1ccc(N2CC(C(=O)Nc3nnc(SCCC4OCCO4)s3)CC2=O)cc1 (stereo unspecified),u,-3%,35µM*,14µM*,-14%,-29%,u,
CC1(C)CC(=O)C=C(c2ccc(-c3cnn(Cc4ccccc4)c3)cc2)C1=O,0,-4%,-20%,x,x,x,x,
Cc1ccc(Nc2ccc(C(=O)O)cc2[N+](=O)[O-])cc1,-25,-4%,-8%,12%,144%,-15%,x,
N#C/C(=C\c1ccc(N2CCOCC2)o1)c1ccccc1,x,-11%,1%,-19%,-3%,-2%,x,
O=C(O)c1ccc2c(=O)[nH]c(CN3CCOCC3)nc2c1,u,-17%,-11%,-15%,11%,-6%,x,
NC(=S)N/N=C/c1coc2ccc(Cl)cc2c1=O,-11,13%[57.1 µM],-6%,1%,110%,-6%,x,
O=C(NCC1CCCCC1)c1cc2ccccc2cc1O,5,-1%,-5%,-26%,13%,-25%,x,
Cc1ccc(-c2ccc(CCC(=O)O)n2Cc2ccco2)cc1,u,u,22µM*,u,u,-28%,u,
COC(=O)c1ccc(CSc2nc3sc(C(=O)O)c(C)c3c(=O)[nH]2)cc1,-24,-18%,-10%,0%,-16%,0%,x,
Cc1ccc(Cl)c2c1N[C@@H](c1ccc(C(=O)O)cc1)[C@H]1CC=C[C@@H]21,x,x,u,16µM*,32µM*,32µM*,u,Pol kappa inh-2=75*
CC(C)CCNC(=O)c1cc(-c2ccco2)nc2ccccc12,x,-2%,-5%,-2%,18%,0%,x,

# Screening results from PubChem.
